IL1B secr inh – qHTS for Inhibitors of Inflammasome Signaling: IL-1-beta AlphaLISA Primary Screen | THP-1 LPS/ATP IL-1B secretion, AlphaLISA, 16 h; hits give low values | activity change, % at 57.5 µM | hit rate 4.7% among 360,000 | AID 743279, 2014; in the data active means activity change below about -50%; inconclusive means mostly about -30% to -49%
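Secreted IL-1B measured by AlphaLISA bead assay after 16 h compound exposure of THP-1 cells; compounds (final up to 57.5 uM) added 1 h before LPS (250 ng/mL) and ATP (1.25 mM) stimulation; lower signal means less secretion.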
DT40 TDP1 no CPT – qHTS for Inhibitors of human tyrosyl-DNA phosphodiesterase 1 (TDP1): qHTS in cells in absence of CPT | DT40 Tdp1-/- hTDP1 cells, no CPT, ATP luminescence, 48 h | Potency, µM (doses to about 46.2 µM), most hits filed as inhibitors | hit rate 15% among 420,000; further: nearly all actives have a fitted effect of over 55% in size
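Stably hTDP1-transfected Tdp1-null chicken DT40 cells were treated with library compounds minus camptothecin and grown for at least 48 hr at 37 °C, after which cellular ATP was quantified by luminescence.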
DT40 TDP1 CPT – qHTS for Inhibitors of human tyrosyl-DNA phosphodiesterase 1 (TDP1): qHTS in cells in presence of CPT. chicken DT40 Tdp1-/-;hTDP1 cells + 20 nM CPT, ATP luminescence, 48 h. Potency, µM (top dose mostly 46.2 µM), usual class: inhibitors. hit rate 12% among 420,000. AID 686979, 2013; further: nearly all actives have a fitted effect of over 55% in size
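Cell growth measured by CellTiter-Glo luminescence after a minimum 48 h, 37 C compound exposure with 20 nM CPT in Tdp1-knockout DT40 cells stably expressing hTDP1, seeded 400/well; qHTS titration format.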
HT1080NT lethal – qHTS for induction of synthetic lethality in tumor cells producing 2HG: qHTS for the HT-1080-NT fibrosarcoma cell line; HT-1080-NT fibrosarcoma viability, CellTiter-Glo ATP luminescence, 48 h; Potency, µM (series often up to 46.1 µM), usual class: cytotoxic; hit rate 1.6% among 360,000;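 further: NT is the 2HG producing partner of a matched IDH1 knockdown line; nearly all actives have a fitted effect of over 55% in size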
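HT-1080-NT; 750 cells/well; 5% FBS RPMI; 48 h compound, 37 degrees C; CellTiter-Glo luminescence; curve fitting and curve-class assignment.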
ELG1 repair inh – qHTS screen for small molecules that inhibit ELG1-dependent DNA repair in human embryonic kidney (HEK293T) cells expressing luciferase-tagged ELG1; hit rate 2.3% among 330,000; Potency, µM (highest dose often 46.1 µM), actives largely listed as inhibitors; AID 504467, 2011; HEK293T ELG1-luciferase reporter, luminescence, 16 h; DNA damage induced by 5-fluorouridine; further: nearly all actives have a fitted effect of over 55% in size
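HEK293T cells expressing luciferase-tagged ELG1 (2,000/well) received 5-Fluorouridine plus compound or DMSO for 16 hr at 37 °C. Luciferase was read by ONE-Glo luminescence after 30 min at room temperature.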
HT1080 IDH1KD tx – qHTS for induction of synthetic lethality in tumor cells producing 2HG: qHTS for the HT-1080-IDH1KD cell line; HT-1080 IDH1 knockdown viability, ATP luminescence, 48 h; hit rate 2% among 360,000; Potency, µM (top dose mostly 46.1 µM), hits mostly cytotoxic; AID 686971, 2013
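Assay cells: HT-1080 with IDH1 knockdown, 750 per well, RPMI/5% FBS. Exposure: 48 h at 37 °C following 2 h pre-incubation. Read: CellTiter-Glo luminescence; fitted concentration-response, curve class assigned.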
A number is an active result; n = inactive; u = inconclusive; x = not tested or not shown; [ ] = dose if it differs, or a comment. This is a sample that favours compounds with a hit; in the whole collection about 19% have one here. Unless noted, the call rests on the fitted dose curve; in most records, active means well fitted curve in the direction sought with a large enough effect; inconclusive means small, poorly fitted or top-dose-only effect, or another doubt; inactive means no such curve, though single readings can be large; an effect the other way counts as inactive or inconclusive.

SMILES	IL1B secr inh	DT40 TDP1 no CPT	DT40 TDP1 CPT	HT1080NT lethal	ELG1 repair inh	HT1080 IDH1KD tx
C[C@@H](C(=O)NCc1ccccc1)[C@@H]1C[C@@]1(C)[C@@H](NC(=O)OCc1ccccc1)c1ccccc1	-57	u	16µM	n	u	n
CCOC(=O)CSC1=C(C#N)C(c2ccc(C)cc2)C(C(=O)OC)C(=O)N1 (stereo not drawn)	n	n	n	n	n	n
O=C(NCCS(=O)(=O)NCc1ccccn1)c1ccccc1	n	n	n	n	u	n
Nc1c(C(=O)Nc2ccc(Br)cc2)sc2nc(N3CCOCC3)c3c(c12)CCCC3	n	u	21µM	n	x	n
O=C(COc1ccccc1F)Nc1c(C(=O)Nc2cccc(F)c2)oc2ccccc12	x	u	n	x	x	x
COCC(=O)OCC(=O)c1cc(C)n(-c2ccc(Br)cc2)c1C	n	n	u	n	n	n
CCN(CC)S(=O)(=O)c1ccc(N2CCOCC2)c(NC(=O)C23CC4CC(CC(Cl)(C4)C2)C3)c1	n	23.1µM	u	n	9.2µM	n
CC(=C(CCOC(=O)C(C)C)SSC(CCOC(=O)C(C)C)=C(C)N(C=O)Cc1cnc(C)nc1N)N(C=O)Cc1cnc(C)nc1N	x	n	n	x	x	x
Cc1ccc(CNCC(O)(c2ccccc2)c2ccc(F)cc2)cc1 (stereo not drawn)	n	21µM	u	n	n	n
COc1ccc(OC)c(NC(=O)CC2C(=O)NCCN2C(=O)C(F)(F)F)c1 (stereo not drawn)	x	n	n	x	x	x
Cc1cccn2c(=O)c3cc(C(=O)NCC4CCCO4)c(=N)n(CCN4CCOCC4)c3nc12 (stereo not drawn)	-51	n	n	n	n	n
COc1ccc(S(=O)(=O)N2c3ccccc3OCC2C)cc1 (stereo not drawn)	n	0.82µM	0.581µM	0.651µM	u	0.651µM
O=C(NC(=S)Nc1ccccc1)c1cncc(C#Cc2ccccc2)c1	n	n	n	n	n	n
O=C(NCCc1ccc(Cl)cc1)C1CCN(c2ncccn2)CC1	n	n	n	n	n	n
C1=Cc2ccccc2/C1=C(\Cc1ccncc1)Oc1ccncc1	x	14.1µM	11.2µM	x	x	x
Cc1ccc(C(=O)/C=C/c2ccc(Br)cc2)o1	-57	23µM	u	n	u	n
CC1=C(C(=O)Nc2ccccc2C)C(c2ccc(C)o2)C2=C(CCCC2=O)N1 (stereo not drawn)	n	n	n	u	n	n
COc1ccc(-c2nc(CS(=O)(=O)CC(=O)NCCc3cc(OC)ccc3OC)c(C)o2)cc1	n	23µM	u	n	u	n
NC(=O)N/N=C/c1c(Sc2nnnn2-c2ccccc2)nc2ccccn2c1=O	-67.9	2.59µM	2.91µM	n	u	n
CN(C(=O)c1ccco1)c1nc(CC(=O)Nc2ccccc2)cs1	n	u	n	n	n	n
CCN1CC=C2C(C#N)=C(N)C(C#N)(C#N)[C@H](c3cccc(OC)c3OC)[C@H]2C1	n	n	n	n	n	n
COc1ccc(Cl)cc1NC(=O)CN(C)C(=O)CCC(=O)c1cc(C)sc1C	-53	n	u	n	u	n
COc1ccccc1-c1ccc(SCC(=O)NCCc2ccccc2)nn1	n	23µM	u	n	n	n
O=S1(=O)CC(O)C(O)CS1 (stereo not drawn)	n	u	23.1µM	n	x	u
CC1(C)OC2OC(C(=O)N/N=C/c3ccccc3F)C3OC(C)(C)OC3C2O1 (stereo not drawn)	n	n	n	n	n	n
SMILES	IL1B secr inh	DT40 TDP1 no CPT	DT40 TDP1 CPT	HT1080NT lethal	ELG1 repair inh	HT1080 IDH1KD tx
Cc1ccc(Cl)cc1N1CCN(C(=O)CCS(=O)(=O)c2ccc3c(c2)NC(=O)CO3)CC1	-53	10µM	u	n	u	n
CC(NC(=O)C(Cc1ccccc1)=NO)c1ccccc1 (stereo not drawn)	n	23µM	21µM	n	x	n
CCOc1ccc(C(=O)n2cc(C(=O)OC)c3ccccc32)cc1OCC	n	u	u	n	n	n
COc1ccc(-n2cnc3ccccc32)cc1	n	n	u	n	8.2µM	n
CCn1c(NCc2ccc(OC)cc2)nc2ccccc21	n	u	n	n	u	n
O=C(CN1C(=O)CCSc2ccc(S(=O)(=O)N3CCOCC3)cc21)Nc1ccccc1Cl	n	n	u	n	n	n
CN(Cc1ccccc1)C(=O)c1ccc(NC(=O)Cc2ccc(NC(=O)C3CCN(S(=O)(=O)c4cccc([N+](=O)[O-])c4)CC3)cc2)cc1	n	u	13µM	n	x	n
CC1CCN(S(=O)(=O)c2cccc(C(=O)Nc3ccccc3)c2)CC1	-54.2	u	n	n	n	n
COc1ccccc1C(=O)NCCC(=O)Nc1ccc(S(=O)(=O)N2CCC(C)CC2)cc1	n	n	u	n	u	n
Cn1c(SCC(=O)NCCc2ccccc2)nnc1C1CCCCC1	n	u	u	n	n	n
COc1ccc2cc(CN(C(=O)Nc3ccccc3)C3CCCC3)c(=O)[nH]c2c1	n	n	u	n	u	n
Cc1ccc(NC(=O)c2ccc(F)c(S(=O)(=O)N3CCc4ccccc4C3)c2)cc1F	x	23µM	u	x	x	x
Cc1c(C#N)c(NC(=O)C(C)C)n(Cc2ccccc2)c1C	n	n	n	n	n	n
CC(O)(c1ccc(F)c(F)c1)c1nc(-c2cccc(C#N)c2)cs1 (stereo not drawn)	n	u	u	n	x	u
CC(CNC(=O)Cn1ccc2cc(S(=O)(=O)N3CCCCCC3)ccc21)c1ccccc1 (stereo not drawn)	x	u	16.4µM	x	x	x
CC(C)C1Nc2ccc(S(N)(=O)=O)cc2C2C=CCC21 (stereo not drawn)	n	n	u	n	n	n
CCOC(=O)/C=C/C(=O)Nc1ccc(S(=O)(=O)N(C)c2ccccc2)cc1	-110	u	1.8µM	u	n	21µM
CC1CC(C)CN(S(=O)(=O)c2ccc(C(=O)NCCCn3ccnc3)cc2)C1 (stereo not drawn)	n	u	29µM	u	u	u
CCOC(=O)N1CCC(NC(=O)c2cnn(-c3ccccc3)c2C2CCN(C(=O)OC(C)(C)C)CC2)CC1	x	n	n	x	x	x
O=C(NCC(c1ccco1)N1CCCC1)c1cn(-c2ccccc2)nc1-c1ccc(F)cc1 (stereo not drawn)	n	10µM	16µM	n	u	n
Cc1cccc(NC(=O)Cn2c(=O)n(CCCS(=O)(=O)C3CCCCC3)c(=O)c3ccccc32)c1	x	u	n	x	x	x
CCN(CC(=O)Nc1c(F)cccc1F)C(=O)c1ccc2c(c1)OCCO2	n	n	n	n	u	n
CCN(CC)S(=O)(=O)c1ccc(C(=O)Nc2ccc3c(c2)OCO3)cc1	n	n	n	n	u	n
S=c1[nH]nc(-c2cc(-c3ccccc3)n[nH]2)n1/N=C/c1ccccc1	n	n	u	n	u	n
O=C(NC(=S)Nc1ccc(Cc2ccncc2)cc1)c1ccccc1F	-74	u	u	n	u	n
Fc1ccc2cnc(-c3ccccc3)c(-c3ccc(C(F)(F)F)cc3)c2c1	n	18.4µM	u	n	n	n
COc1ccc2c(c1)CCc1cnc(-n3ncc(C(=O)NCC(C)(C)CN(C)C)c3C)nc1-2	x	u	n[9.04 µM]	x	x	x
CCN(CC)S(=O)(=O)c1ccc(N2CCOCC2)c(NC(=O)c2cc(C)cc(C)c2)c1	-51.1	18.4µM	7.31µM	n	8.2µM	n

Assay outcomes from PubChem BioAssay.
